# The list is not random: actives were taken first. Their share in the collection is about 11%.
# Lmaj promast = Leishmania major promastigote growth inhibition, primary screen; Leishmania major promastigotes, resazurin fluorescence viability; inhibition, % at 10 µM; actives 9% (n = 200,000); AID 1063, 2008; in the data active = inhibition above about 50%;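 also: promastigotes grown with compound for 44 hours at 28 °C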
# WT yeast gro inh = growth inhibition of WT strain, primary screen, mitochondrial fusion inhibitor project, WT and mutant strains, chemical genetic; AID 1362, 2008; mitochondrial fusion phenotypic screen; inhibition, % at 10 µM; actives 2.1% (n = 190,000); in the data active = inhibition above about 58%; tested in S. cerevisiae
# Autophagy mod = autophagy modulators in MEF cells, primary screen, imaging, high-content, MEF GFP-LC3; MEF GFP-LC3 puncta imaging; test concentration mostly 10 µM; calls only at 10 µM (by protocol); actives 0.98% (n = 190,000);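 active = percentage of spot-positive cells more than 3 SD above its plate mean, without a fluorescence outlier flag or 80% toxicity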;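 also: spot-positive cell cutoff set from DMSO-treated cells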
# Insulin prom inh = inhibitors of insulin promoter-driven GFP, primary screen, imaging, TRM-6 cells (human fetal islet line), eGFP reporter, cell count; actives 0.9% (n = 130,000); AID 1273, 2008; inhibition, % at 2 µM; reporter expression induced with tamoxifen;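 active = inhibition above the mean plus 3 SD, with well images judged a real hit on visual review, cut at about 60% in these data, passing the limit was not always enough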
# Ins promoter up = insulin promoter activators in MIN6 cells, imaging, high-content screening, mouse beta cells. MIN6 insulin promoter-GFP reporter; stronger effect = higher value. z-score at 5 µM. actives 0.3% (n = 190,000);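 active = z-score above 3 at 5 µM with at least 500 cells counted in the well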
# * = called active by the depositor; i = inactive; . = no result shown; + = active, no number.
SMILES,Lmaj promast,WT yeast gro inh,Autophagy mod,Insulin prom inh,Ins promoter up
O=S(=O)(NC1CCc2ccccc21)c1ccc(S(=O)(=O)N2CCCC2)cc1 (centres undefined),72*,-11,i,-17,-0.36
Cc1ccc(C(=O)O)cc1NC(=S)NC(=O)c1ccc([N+](=O)[O-])c(C)c1,-8,4,i,.,-0.09
Cn1c(NCc2ccco2)nc2c1c(=O)n(Cc1ccc(Cl)c(Cl)c1)c(=O)n2C,16,16,i,.,0.3
CC1(O)N(CCC(=O)Nc2cccc(F)c2)C(=O)OC12CCCCC2 (centres undefined),-1,5,i,.,.
CCN(CC)c1ccc2cc(C(=O)Nc3cccnc3N3CCOCC3)c(=O)oc2c1,.,.,.,.,0.44
O=C(Nc1ccccc1-c1nnn(CC(=O)N2CCc3ccccc3C2)n1)C1CCC1,-3,-3,i,-24,-0.58
O=C(O)CCN1CCOCC1,-1,-5,i,.,0.26
Cc1ccc(N(CC(=O)NCc2ccc(F)cc2)S(=O)(=O)c2cccs2)cc1,91*,12,i,-50,.
CCOC(=O)C(=O)NNc1ccc(Cl)cc1,26,62,i,0,-0.28
CC(C)(C)c1cc(C(c2cccnc2)N2CCN(CCO)CC2)cc(C(C)(C)C)c1O (centres undefined),100*,72*,i,48,-3.8
CCn1cc(CN2CCc3c([nH]c4ccccc34)C2c2ccc(F)c(OC)c2)c(C)n1 (centres undefined),42,18,i,.,-0.24
CCOC(=O)Nc1ccc2c(CN3CCN(S(=O)(=O)c4ccccc4)CC3)cc(=O)oc2c1,100*,-1,i,14,-0.44
C=CCN(c1ccccc1)S(=O)(=O)c1ccc(Cl)c(C(=O)OCC(=O)c2[nH]c(C)c(C(C)=O)c2C)c1,76*,7,i,32,0.24
O=c1[nH]c2ccccc2c(O)c1-c1ccccc1[N+](=O)[O-],-6,-5,i,27,-0.2
CCCCn1c(=O)[nH]c(=O)c2c1nc(-c1ccccc1F)n2Cc1ccccc1,45,8,i,.,0.51
CC(C)c1ccc(NCCC(=O)c2ccc(Br)cc2)cc1,6,-10,i,.,-0.24
Cn1c(=O)c(/C=C/c2ccccc2)nc2ccccc21,-4,-4,i,0,-0.19
O=C(Nc1ccccc1)c1cccc(S(=O)(=O)Oc2ccc([N+](=O)[O-])cc2)c1,2,19,i,-16,0.31
Cc1cc(C)c(C)c(S(=O)(=O)Nc2ccccc2C(=O)NCCCN2CCOCC2)c1C,97*,11,i,-44,0.47
CN1CC(c2ccc(C#N)cc2)C2(COc3ccccc3C2=O)C12C(=O)Nc1ccccc12 (centres undefined),90*,35,i,-14,.
Nc1cc(-c2cccc(Br)c2)nn1Cc1ccccc1,3,10,+,20,0.27
CCOC(=O)CCc1c(C)nc(SCCCn2c(=O)[nH]c3ccccc32)c(C#N)c1C,2,-11,i,9,-0.15
CSc1cccc(NC(=S)N2CCCN(Cc3ccccc3F)C2)c1,76*,18,i,12,-1
COC(=O)c1c(NC(=O)COC(=O)c2ccc(C)s2)sc2c1CCCCC2,-4,3,i,16,-0.09
O=C(Nc1nc2ccccc2s1)c1cccc(S(=O)(=O)N2CCc3ccccc32)c1,.,.,.,.,-0.13
SMILES,Lmaj promast,WT yeast gro inh,Autophagy mod,Insulin prom inh,Ins promoter up
Cc1cc(C)cc(Nc2nc(-c3ccc(S(=O)(=O)N4CCCC4)cc3)cs2)c1,99*,7,i,41,-0.44
COC(=O)Cc1ccc(NC(=S)NCCSc2ccc(C)cc2)cc1,3,68*,i,.,0.81
CCN(CC)C1=NS(=O)(=O)c2cc([N+](=O)[O-])ccc21,100*,-16,i,.,-0.22
CC(C)Oc1ccccc1C1Nc2ccccc2C(=O)N1c1ccc2c(c1)OCCO2 (centres undefined),63*,34,i,0,0.43
CCc1cc(CN2CCOCC2)c(NC(=O)c2ccccc2)s1,10,-9,i,-20,0.12
CCOC(=O)c1cc(C#N)c(Oc2ccccc2OC)nc1-c1ccccc1,6,22,i,19,-0.56
CCN(CC1COc2ccccc2O1)C(=S)NC1CC2CCC1C2 (centres undefined),29,67*,i,.,-0.78
CCC(C)[C@H](NC(=O)NCc1ccc(F)cc1)C(=O)O (some centres undefined),.,.,.,.,0.22
CCCN(CCC)CC(O)CN(c1ccccc1)S(=O)(=O)c1ccc(C)cc1 (centres undefined),97*,3,i,-108,.
CCC(C)C(NC(=O)C1CCC(C)CC1)C(=O)NC(CCSC)C(=O)OC (centres undefined),68*,-28,i,-17,.
FC(F)(F)c1nc2ccccc2nc1N/N=C\c1ccccc1,1,-6,i,4,.
O=C(c1ccc(F)cc1)N1CCN(C(=O)c2ccc([N+](=O)[O-])cc2)CC1,-2,-3,i,43,-0.45
Cc1[nH]n(-c2nc(-c3ccc(Cl)cc3)cs2)c(=O)c1N=Nc1ccc(O)cc1,71*,18,i,.,-1.5
COC(CNC(=O)c1ccc(Cn2c(=S)[nH]c3cc4c(cc3c2=O)OCO4)cc1)OC,-2,-7,i,13,3.5*
BrC(/C=C\c1ccccc1)=N/Nc1nc(N2CCOCC2)nc(N2CCOCC2)n1,14,6,i,.,-0.04
S=C(Nc1ccc(Oc2ccccc2)cc1)NC1CCCCC1,16,61*,i,35,-0.83
COCCn1c(SCC(=O)Nc2cccc(C)n2)nnc1-c1ccco1,-3,-8,i,.,-0.1
Cc1ccccc1-n1ncc(C(C)NC(=O)c2ccccc2)c1C (centres undefined),1,-2,i,.,0.12
Cc1cc(C(=O)N2CCN(S(=O)(=O)c3ccccc3F)CC2)c(C)o1,6,12,i,39,0.83
Cc1cccc(/C=N/NC(=O)C2CCCNC2=O)c1 (centres undefined),6,-5,i,38,0.61
Cc1ccc2cn[nH]c2c1NC(N)=S,13,-3,i,.,-0.62
Cc1ccc(NC(=O)CSCc2n[nH]c(=O)[nH]2)c(Br)c1,-8,-5,i,.,-0.34
C[C@@H]1CN(Cc2cn(C)nc2-c2cccc(Cl)c2)C[C@H](C)O1,-2,-22,i,-115,-0.37
Fc1ccc(C2NCCn3cccc32)cc1 (centres undefined),6,16,i,22,3.9*
Cc1nc(SCC(=O)c2ccccc2)c(C#N)c(-c2ccco2)c1C(=O)NCc1ccco1,17,5,i,-26,0.43

# High-throughput results: PubChem BioAssay, several laboratories
